Pf growth 96h: P. falciparum growth inhibition at 96 hour, primary screen for plastid delayed-death inhibitors; P. falciparum luciferase reporter growth, 96 h; Potency, µM (highest dose often 28.7 µM), inactives show at the highest dose activity change, negative = inhibition, actives largely listed as inhibitors; actives 6.9% (n = 320,000); AID 504834; also: potency is read from the fitted curve at half-maximal effect; % is scaled to controls: 0 for no effect and ±100 for the full control effect
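Infected RBCs, 2% Hct / 0.05% parasitemia final; luciferase-reporter P. falciparum; cpd 96 h, 37 C, 5% CO2; luciferase detection reagent; luminescence.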
Sm TGR inh: S. mansoni TGR enzyme inhibition. Potency, µM (highest dose often 114 µM), without a hit: top-dose activity change, negative = inhibition, hits mostly inhibitors. purified TGR, DTNB reduction, TNB absorbance 405 nm. actives 3% (n = 360,000). Q962Y6; also: potency is read from the fitted curve at half-maximal effect; % is scaled to controls: 0 for no effect and ±100 for the full control effect; nearly all actives have a fitted effect of over 60% in size
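Kinetic colorimetric format: TGR-catalysed, NADPH-driven DTNB reduction monitored via TNB absorbance. Enzyme dispensed at 20 nM; compound exposure 15 min at room temperature before reaction start.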
HCV inh: inhibitors of hepatitis C virus infection. actives 3.4% (n = 340,000). AID 651820. Huh7.5.1 HCVcc-Cre infection, luciferase reporter, 44 h. Potency, µM (top dose mostly 41.8 µM), for the others: at the top dose activity change, negative = inhibition, usual class: inhibitors; also: potency is read from the fitted curve at half-maximal effect; % is scaled to controls: 0 for no effect and ±100 for the full control effect
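1,000 cells/well; 4 h culture; + compound; + HCVcc-Cre (~0.5 moi); 44 h; luciferase substrate, RT 15 min; read 15 sec.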
Pf growth 48h: P. falciparum growth inhibition at 48 hours (one generation). P. falciparum luciferase growth in erythrocytes, 48 h. Potency, µM (doses to about 28.7 µM), for inactives: at the highest dose activity change, negative = inhibition, actives largely listed as inhibitors. actives 5.9% (n = 310,000). AID 504832; also: potency is read from the fitted curve at half-maximal effect; % is scaled to controls: 0 for no effect and ±100 for the full control effect
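First compound was added to culture medium, then infected red cells at 0.1% parasitemia and 2% hematocrit (final). After incubation at 37 C under 5% CO2, luciferase detection reagent was dispensed and light output recorded.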
SARS PLP yeast: inhibitors of SARS-CoV papain-like protease in yeast. S. cerevisiae expressing SARS-CoV PLpro, growth rescue. Potency, µM (top dose mostly 32.9 µM), inactives show at the highest dose activity, positive = growth rescue, usual class: activators. actives 0.19% (n = 330,000); calls by dose curve; also: potency is read from the fitted curve at half-maximal effect; 0% is about no effect; nearly all actives have a fitted effect of over 55% in size
HCMV antiviral: human cytomegalovirus inhibition; activity change, negative = inhibition, % at 57.5 µM; actives 4.5% (n = 410,000); AID 1259415; HFF cells, HCMV-luciferase reporter, 72 h; active compounds read low; in the data active = activity change below about -60%; inconclusive = no clear call, values can overlap the other calls; inactive = above about -39%; also: % is scaled to controls: 0 for no effect and ±100 for the full control effect
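Screen run at 2 compound doses on HFFs infected with reporter HCMV, MOI 1 PFU/cell. Luciferase activity from cell lysates at 72 h post infection gave inhibition relative to buffer-only and Salinomycin wells.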
* marks the source's active call; other numbers are inactive results; ? = inconclusive; . = no result shown; [ ] = dose if it differs, or a comment. A selection: hits, their analogues and other compounds. The true share with any hit is near 15%. Unless noted, calls follow the shape of the dose curve; as a rule, active = well fitted curve in the direction sought with a large enough effect; inconclusive = small, poorly fitted or top-dose-only effect, or another doubt; inactive = no such curve, though single readings can be large; an effect the other way counts as inactive or inconclusive.

SMILES	Pf growth 96h	Sm TGR inh	HCV inh	Pf growth 48h	SARS PLP yeast	HCMV antiviral
Cc1ccc(CN2CCSCC2)cc1	-89.9%	4.8%	6.4%	44.7%	-0.2%	-22.2
Cc1cccc(NC(=O)Cc2nc(-c3c[nH]c(C(=O)N4CCCC4)c3)cs2)c1	?	-7.2%	?	11.7µM*	-0.6%	6.6
COc1ccc(C[C@@H]2CN3C(=NC[C@@H]3C)N2C[C@H](C)NC(=O)CCC2CCCCC2)cc1	?	25.1µM*	-1.5%	?	-0.9%	3.9
Cc1cccc(C2c3[nH]c4ccccc4c3CCN2C(=O)c2cn(C)c3ccccc3c2=O)n1 (stereo unspecified)	?	-5.5%[57.1 µM]	-12.7%	?	-1.5%	40.8
O=c1oc2ccccc2c(Nc2ccccc2)c1CN1CCCCC1	?	-35.3%	-28.7%	?	-1.1%	?
CC1CCN(C(=O)c2cc3nc(-c4ccccc4)cc(-c4ccccc4)n3n2)CC1	6.57µM*	-2.8%	?	.	-26.4%	8.9
Cc1cccc([C@H]2[C@@H]3C=CCC[C@@H]3C(=O)N2Cc2ccccc2)c1	.	.	8.7%	.	-66.7%	6.8
Cc1cc(C)c(NC(=O)CS)c(Cl)c1	?	?	5.0%	-16.5%	0.7%	-31.0
c1ccc(Nc2ccc(-n3ccnc3)nn2)cc1	20.0%	.	11.0%	?	-0.7%	22.6
CCNC(=S)N1N=C2c3ccccc3CCC2C1c1ccc(F)cc1 (stereo unspecified)	2.62µM*	5.1%	?	7.38µM*	-0.2%	37.4
CC1CCN(C(=O)C(=O)Nc2sc3c(c2C(N)=O)CC(C)(C)OC3)CC1	18.7%	0.3%	7.9%	14.4%	2.4%	46.3
C=C1CCC[C@]2(C)C[C@H]3OC(=O)C(CNCCN(CC)CC)[C@H]3CC12 (stereo partly specified)	?	0.0%	?	?	0.0%	-21.3
Cc1ccc(C)n1-c1ccc(N2CCOCC2)c([N+](=O)[O-])c1	?	35.5µM*	-5.8%	?	0.0%	-30.6
Oc1[nH]c2ccccc2c1N=NC(=S)NCC1CCCO1 (stereo unspecified)	?	15.8%	?	?	3.5%	7.6
Cc1cc(C)c(-c2csc(NC(=O)C3=NN(c4ccccc4)C(=O)CC3)n2)c(C)c1	9.28µM*	-7.0%	-22.4%	?	6.6%	-24.8
O=C(Cn1ccc(NC(=O)OCc2ccccc2)nc1=O)NCCCn1ccnc1	21.3%	-18.3%	6.6%	15.4%	-3.6%	10.9
O=[N+]([O-])c1ccccc1/C=N/Nc1nccnc1Cl	237.2%	2.9%	5.9%	91.9%	-7.6%	79.1
CCCC[C@@H]1Cc2[nH][nH]c(=O)c2[C@H](c2ccc3ccccc3c2)O1	.	.	.	.	.	-2.7
O=C(Nc1nccs1)c1ccc(S(=O)(=O)NCC2CCCCC2)cc1	-23.8%	3.6%	.	-5.0%	1.7%	-82.5*
CCOc1ccc2nc(NC(=O)c3nc(SC(C)C)ncc3Cl)sc2c1	.	1.5%	.	.	.	-17.3
O=C(C[n+]1ccccc1)N/N=C/c1ccc(Cl)c(Cl)c1	?	8.8%	31.2%	8.28µM*	2.8%	7.1
COc1ccc(CNC(=O)CS(=O)Cc2nc(-c3ccc(OC)c(OC)c3)oc2C)cc1 (stereo unspecified)	-26.0%	25.1µM*	-4.2%	-15.6%	5.4%	11.5
COc1ccc(-c2nc(CS(=O)CC(=O)NCc3ccc4c(c3)OCO4)c(C)o2)cc1 (stereo unspecified)	4.65µM*	-27.5%	7.8%	.	7.2%	-34.0
O=C1NC(=S)NC(=O)C1=Cc1ccc(OCC(=O)N2CCCC2)cc1	31.4%	10µM*	11.8%	2.7%	0.4%	14.2
COc1ccccc1NC(=O)CSc1nc2ccccc2cc1Cc1ccccc1	?	-10.7%	-9.2%	?	2.6%	-34.5
ClCc1nnc(-c2ccccc2)o1	15.8%	50.1µM*	?	2.94µM*	-2.3%	-37.6
CN(c1ncnc(N)c1[N+](=O)[O-])C1CCS(=O)(=O)C1 (stereo unspecified)	-0.8%	1.2%	-25.3%	-4.1%	-3.8%	-74.2*
Cc1nc(NC(=O)c2ccccc2)sc1-c1csc(NCc2ccco2)n1	?	-34.6%	?	5.86µM*	-4.1%	.
